Lassa entry inh: inhibitors of Lassa virus binding or cell entry; Lassa virus pseudotype entry inhibition, cell reporter; AID 540256; 300,000 tested, 1.2% active; Potency, µM (top dose mostly 37.9 µM), for the others: top-dose activity change, negative = inhibition, actives largely listed as inhibitors; calls by dose curve; tested in HEK293 cells; note: potency is the fitted concentration of half-maximal effect; nearly all actives have a fitted effect of over 50% in size
FMDV antiviral: antivirals against foot and mouth disease virus. FMDV antiviral cell-based qHTS. Potency, µM (highest dose often 57.9 µM), for inactives: at the top dose activity change, negative = inhibition, usual class: inhibitors. 410,000 tested, 1.2% active. AID 1159524; calls by dose curve; tested in HEK293T cells; note: read-out not given here; potency is the fitted concentration of half-maximal effect; nearly all actives have a fitted effect of over 45% in size
VACV Venus inh: vaccinia inhibition (Venus reporter); Vaccinia virus Venus reporter expression, fluorescence; Potency, µM (top dose mostly 36.5 µM), inactives show at the top dose activity change, negative = inhibition, hits mostly inhibitors; 330,000 tested, 0.46% active; calls by dose curve; tested in A549 cells; note: potency is the fitted concentration of half-maximal effect; nearly all actives have a fitted effect of over 30% in size
MARV entry inh: Marburg virus entry inhibition | Marburg virus pseudotyped entry inhibition, cell reporter | AID 540276 | Potency, µM (series often up to 37.8 µM), without a hit: top-dose activity change, negative = inhibition, actives largely listed as inhibitors | 300,000 tested, 1.8% active; calls by dose curve; tested in HEK293 cells; note: potency is the fitted concentration of half-maximal effect
VACV mCherry inh: inhibitors of vaccinia virus infection (mCherry reporter signal); Vaccinia virus mCherry reporter infection, fluorescence; Potency, µM (titrated, usually from 36.5 µM), for the others: at the top dose activity change, negative = inhibition, hits mostly inhibitors; 310,000 tested, 0.63% active; calls by dose curve; tested in A549 cells; note: potency is the fitted concentration of half-maximal effect; nearly all actives have a fitted effect of over 35% in size
HCMV inh: inhibitors of human cytomegalovirus | HFF cells, HCMV-luciferase reporter, 72 h; active compounds read low | activity change, negative = inhibition, % at 57.5 µM | 410,000 tested, 4.5% active | AID 1259415; in the data active = activity change below about -60%; inconclusive = no clear call, values can overlap the other calls; inactive = above about -39%
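Human foreskin fibroblasts infected with luciferase-reporter HCMV at MOI 1 PFU/cell, compounds at two doses. Luciferase measured 72 h post infection; normalized to buffer-only basal and Salinomycin (10uM) controls.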
Numbers without * were called inactive; i = inactive; u = inconclusive; x = no result shown; [ ] = remark or other dose. Compounds with a hit are over-represented: about 6.5% of the library has one in this group of screens. % is set by controls: 0 for no effect and ±100 for the full control effect.

SMILES	Lassa entry inh	FMDV antiviral	VACV Venus inh	MARV entry inh	VACV mCherry inh	HCMV inh
COc1ccc(-c2nc(SCC(=O)Nc3ccc4c(c3)OCO4)c(-c3ccc(OC)cc3)[nH]2)cc1	0%[46.1 µM]	-7%	u	7%[46.1 µM]	u	-90*
CCCCOC(=O)c1ccc(OC(=O)c2sc3ncn(Cc4ccccc4Cl)c(=O)c3c2C)cc1	5%[46.1 µM]	-5%	-9%	x	-2%	-2
CC(=O)Nc1ccc(NC2=Nc3ccccc3N3C2=Nc2c(c(C)nn2-c2ccccc2)C3c2ccccc2)cc1 (configuration not stated)	u	10µM*	u	u	u	-99*
O=C(NCCC(F)(F)F)C1=CN2CCN(Cc3cccc(Cl)c3)C(=O)N=C2O1	x	x	x	x	x	-1
Cc1nc(C(=O)NNC(=O)c2c(-c3c(Cl)cccc3Cl)noc2C)cs1	u	u	u	1.6µM*	u	u
CCCN(CCC)CC(O)Cn1cc(/C=C/C(=O)c2ccc(Br)cc2)c2ccccc21 (configuration not stated)	24%[46.1 µM]	-5%	-15%	-7%[46.1 µM]	-25%	-14
O=S1(=O)c2ccc(Br)cc2OC2CCCN1C2 (configuration not stated)	7%[46.1 µM]	x	x	x	x	2
Cn1ncnc2c(=O)n(C)c(=O)nc1-2	x	1.6µM*	x	x	x	x
CC(=O)N1CCC2(CCN(Cc3cc(C(F)(F)F)cc(C(F)(F)F)c3)CC2)CC1	x	10%	x	x	x	x
CC[n+]1c(/C=C/N(C)c2ccccc2)oc2ccccc21	u	u	-19%	u	-28%	-97*
Cc1ccc(C)c(NC(=O)CN2C(=O)CSc3nc(C)cc(C)c32)c1	17%[46.1 µM]	-12%	-6%	-16%[46.1 µM]	-19%	8
COC(=O)c1ccc2nc(Nc3nc4ccc(F)cc4s3)sc2c1	6.3µM*	u	-3%	0.79µM*	i	-85*
NS(=O)(=O)c1ccc(CCNC(=O)CN2CCN(c3cccc(Cl)c3)CC2)cc1	-18%	u	u	u	u	-89*
COc1ccccc1-c1ccc2ncnc(NC3CCNCC3)c2c1	x	2%	x	x	x	x
CC(Oc1ccc(F)cc1)C(=O)Nc1nc(-c2ccc(F)cc2)ns1 (configuration not stated)	2%[46.1 µM]	-37%	-19%	8%[46.1 µM]	-6%	-94*
CC1CCCN(CCCNC(=O)c2cc(Sc3ccc(F)cc3)nc3ccccc23)C1 (configuration not stated)	-17%[46.1 µM]	-15%	-28%	x	-28%	-71*
Cc1ccc(Cl)cc1NC(=O)CN1C(=O)c2ccccc2Sc2ncccc21	15%[46.1 µM]	-19%	-1%	x	-12%	-9
CCSc1nnc2c(n1)OC(c1ccc(OC)c(OC)c1)N(C(C)=O)c1ccccc1-2 (configuration not stated)	-16%[46.1 µM]	5%	-1%	-1%[46.1 µM]	-3%	1
Cc1ccccc1-c1ccc(C(=O)NCc2ccccc2)o1	u	50%	u	11%	-16%	72
Cc1cc2c3c(cccc3n1)C(=O)c1ccccc1-2	x	-13%	x	x	x	x
O=C(NN=Cc1ccccc1O)C(=O)Nc1ccc(F)cc1	x	x	x	x	x	-6
COc1ccccc1/C=C/c1nc2ccccc2c(=O)o1	x	51%	x	x	x	22
Cc1cc(=O)oc2cc(OCc3cn(CC(=O)c4ccc(O)cc4)nn3)ccc12	2%[46.1 µM]	x	x	x	x	x
Cc1c(C(=O)NCCC2=CCCCC2)oc2ccc(S(=O)(=O)N3CCOCC3)cc12	8.2µM*	14µM*	x	u	x	-69*
O=C(c1ccoc1)N1CCN(c2cc(-c3ccco3)nc3cc(-c4ccccc4)nn23)CC1	x	u	u	x	u	-73*
SMILES	Lassa entry inh	FMDV antiviral	VACV Venus inh	MARV entry inh	VACV mCherry inh	HCMV inh
CCSC1(SCC)N=C(N)C2(C#N)C(c3ccc(F)cc3)C12C#N (configuration not stated)	u	14µM*	-13%	u	-15%[1.46 µM]	-107*
CC(=O)[C@@]1(O)CC[C@H]2[C@@H]3C=C(Cl)C4=CC(=O)[C@@H]5C[C@@H]5[C@]4(C)[C@H]3CC[C@@]21C	x	-10%	-7%	x	-12%	x
O=C(NCCN1CCOCC1)c1cc(Sc2ccccc2Cl)nc2ccccc12	-29%	x	x	-31%	x	-61*
COc1ccc2nc(C)cc(SCC(=O)N/N=C/c3ccc(O)c(O)c3)c2c1	-6%[46.1 µM]	u	-7%	u	-26%	u
CCC(C)NC(=S)Nc1ccc(C(=O)OC)cc1 (configuration not stated)	-25%	19%	-5%	-28%[46.1 µM]	-4%	-85*
CCC1CN(CCNC(=O)c2cc3ccccc3oc2=O)Cc2cc(OC)ccc2O1 (configuration not stated)	x	-1%	-2%	x	-6%	x
COCC(=O)Nc1cc(C(=O)N2CC3CCC2C3)c2c(c1)nc(-c1ccncc1)n2C (configuration not stated)	x	-3%	-1%	x	-14%	x
O=C(NN=C1C[C@@H](O)[C@H](O)[C@H]2[C@@H]3C(=O)N(Cc4ccc5c(c4)OCO5)C(=O)[C@@H]3CC[C@H]12)OCc1ccccc1	u	x	x	-2%[14.2 µM]	x	x
COc1ccc(-n2nc(C(=O)N3CCN(c4ccccc4OC)CC3)c3c4ccccc4n(C)c3c2=O)cc1	2%[46.1 µM]	-13%	-4%	-2%[46.1 µM]	-10%	21
COC(=O)c1cc(C)nc(Nc2nc(C(N)Cc3ccc(F)cc3)cs2)n1 (configuration not stated)	x	-25%	-8%	x	i	17
COC(=O)[C@@H]1CCCN1C(=O)c1c(OC)cc(=O)n2c1CCN(Cc1cc(OC)ccc1F)CC2	x	3%	-1%	x	-6%	x
CCc1ccc2oc(-c3cc(NC(=O)COc4ccc(C)cc4)ccc3O)nc2c1	x	x	u	x	-17%	x
CCC(C)c1ccc(N(C(=O)c2ccco2)C(C(=O)NC2CCCC2)c2cccnc2)cc1 (configuration not stated)	u	22%	-18%	u	i	2
CCOC(=O)NC1CCc2cc(OC)c(OC)c(OC)c2-c2ccc(SC)c(=O)cc21 (configuration not stated)	u	0%	-36%	u	i	-72*
O=C(NCCO)c1ccc(Oc2ccc(C(F)(F)F)cc2[N+](=O)[O-])cc1	16%	-11%	-9%	-18%[46.1 µM]	-32%	-20
COc1ccc(/C=C/CN2CCCC(CCC(=O)NCc3ccc(F)c(F)c3)C2)cc1 (configuration not stated)	0%	-28%	-16%	7.9µM*	-18%	-21
Cc1cccc(Cn2ncc(Cl)c(Cl)c2=O)c1	u	u	x	u	x	-94*
O=C(c1ccco1)N1CCN(c2nc3ccccc3c(=O)n2-c2ccccc2)CC1	u	7.1µM*	x	-28%	x	-10
CCOC(=O)c1ccc(N2C(=O)c3[nH]nc(-c4ccccc4)c3C2c2cccs2)cc1 (configuration not stated)	u	-58%	-15%[7.34 µM]	u	-18%[7.34 µM]	-98*
Cc1nc([N+](=O)[O-])c(Sc2nc3ccccc3n2C)n1Cc1ccccc1	u	25µM*	-13%	u	-17%	50
COc1ccc2c(c1)c(=O)c(C(=O)c1ccc(C)cc1)cn2Cc1ccccc1F	u	-27%	-24%	11µM*	-26%	-69*
Nc1ccn([C@@H]2O[C@H](CO)[C@@H](O)[C@H]2O)c(=O)n1	x	-13%	-14%	x	-20%	40
CC(C)C[C@H]1CN=C(Nc2ccccc2)N1CC1CCCC1	x	-16%	-8%	x	i	17
O=C(Nc1ccc(N=Nc2ccccc2)c(NC(=O)C2CCCO2)c1)C1CCCO1 (configuration not stated)	u	35%	u	u	-12%	-61*
CNc1ccc2ncc(-c3ccc(OC)c(OC)c3)n2n1	x	-4%	u	x	-5%	-83*
COc1cc2cncnc2cc1OCCCCC(N)=O	x	x	-18%	x	-7%	x
